Active and inactive are the calls of the source. The calls were made as follows: active = hit-call score of the fitted dose curve at least 0.9, where 1 is the maximum; inactive = score below 0.9.
How the values were obtained:
[1] = ATG_M_32_CIS: Attagene CIS-FACTORIAL HepG2 Assay for M32 Transcription Factor (Internal Marker) (AID 2282949); settings: HepG2 Attagene cis-factorial M32 reporter, mRNA; actives raise or lower the signal;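 also: background control marker of the multiplexed CIS panel rather than a real target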
Procedure, shortened: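 Using DMSO as baseline, bidirectional curve fits were applied to reporter mRNA signals. These came from transiently transfected HepG2 cells exposed for 24 h, with RNA analysed by RT-PCR, FAM primer extension, HpaI digestion and CE.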

[2] = ATG_M_06_CIS: Attagene CIS-FACTORIAL HepG2 Assay for M06 Transcription Factor (Internal Marker) (AID 2282950); settings: HepG2 Attagene CIS-FACTORIAL M06 internal marker reporter; actives raise or lower the signal
Procedure, shortened: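 Read-out is fluorescence of labelled reporter cDNA fragments resolved by capillary electrophoresis after RT-PCR. Cells: HepG2 carrying transfected cis-promoter reporter units, treated 24 h. Gain or loss of signal fitted relative to DMSO.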

[3] = target: Hypoxia-inducible factor 1-alpha (Homo sapiens) (UniProt Q16665); assay: ATG_HIF1a_CIS: Attagene CIS-FACTORIAL HepG2 Assay for human Hypoxia Inducible Factor 1 (HIF1A) (AID 2282951); settings: HepG2 Attagene cis-factorial HIF1a reporter transcription; actives raise or lower the signal
Sequence of Hypoxia-inducible factor 1-alpha (Homo sapiens) (Q16665 whole entry, looked up): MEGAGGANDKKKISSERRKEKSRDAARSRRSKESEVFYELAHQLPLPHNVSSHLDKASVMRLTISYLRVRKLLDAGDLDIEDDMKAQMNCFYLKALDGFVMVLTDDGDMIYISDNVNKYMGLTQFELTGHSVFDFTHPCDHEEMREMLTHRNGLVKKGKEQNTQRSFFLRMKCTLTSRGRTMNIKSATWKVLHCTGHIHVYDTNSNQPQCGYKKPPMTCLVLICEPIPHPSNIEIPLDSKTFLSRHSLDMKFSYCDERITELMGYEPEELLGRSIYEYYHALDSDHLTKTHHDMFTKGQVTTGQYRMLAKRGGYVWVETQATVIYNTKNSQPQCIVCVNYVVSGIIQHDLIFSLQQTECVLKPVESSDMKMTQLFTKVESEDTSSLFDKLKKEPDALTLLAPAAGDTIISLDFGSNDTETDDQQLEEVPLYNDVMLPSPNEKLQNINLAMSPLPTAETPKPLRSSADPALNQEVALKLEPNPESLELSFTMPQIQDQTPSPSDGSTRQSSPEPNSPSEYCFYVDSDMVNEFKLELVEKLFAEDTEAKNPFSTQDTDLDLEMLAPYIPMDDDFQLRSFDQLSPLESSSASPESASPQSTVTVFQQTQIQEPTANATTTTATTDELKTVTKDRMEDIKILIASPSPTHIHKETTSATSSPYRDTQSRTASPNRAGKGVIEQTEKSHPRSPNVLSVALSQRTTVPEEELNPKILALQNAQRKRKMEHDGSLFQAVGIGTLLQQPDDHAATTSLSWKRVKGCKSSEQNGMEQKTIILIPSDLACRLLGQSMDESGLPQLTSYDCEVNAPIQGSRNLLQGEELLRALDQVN
Procedure, shortened: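 In this multiplexed cell assay, HepG2 cells bearing transfected cis reporters are dosed for 24 h and reporter mRNA is read by RT-PCR plus capillary electrophoresis; signal increases and decreases are both scored against DMSO.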

[4] = target: Hepatocyte nuclear factor 6 (Homo sapiens) (UniProt Q9UBC0); assay: ATG_HNF6_CIS: Attagene CIS-FACTORIAL HepG2 Assay for human Hepatocyte Nuclear Factor 6 (HNF6) (AID 2282952); settings: HepG2 Attagene cis-factorial HNF6 reporter transcription; actives raise or lower the signal
Sequence of Hepatocyte nuclear factor 6 (Homo sapiens) (Q9UBC0 whole entry, looked up): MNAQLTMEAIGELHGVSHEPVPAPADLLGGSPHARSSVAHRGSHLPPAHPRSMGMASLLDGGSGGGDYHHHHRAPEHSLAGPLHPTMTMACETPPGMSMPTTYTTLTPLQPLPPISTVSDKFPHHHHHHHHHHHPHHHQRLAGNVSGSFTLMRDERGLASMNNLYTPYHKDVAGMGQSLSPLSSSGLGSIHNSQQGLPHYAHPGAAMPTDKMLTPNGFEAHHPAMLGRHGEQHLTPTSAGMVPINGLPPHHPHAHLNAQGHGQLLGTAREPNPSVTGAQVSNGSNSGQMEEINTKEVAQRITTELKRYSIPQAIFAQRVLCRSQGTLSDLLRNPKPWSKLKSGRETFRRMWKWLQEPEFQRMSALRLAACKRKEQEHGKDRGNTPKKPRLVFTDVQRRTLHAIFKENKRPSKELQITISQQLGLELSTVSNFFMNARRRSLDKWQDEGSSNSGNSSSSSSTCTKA
Procedure, shortened: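 Endogenous transcription factor activity in human HepG2 liver cells was captured through cis-regulated reporter constructs. After 24 h treatment, reporter mRNA was measured by RT-PCR with capillary electrophoresis, and activity was fitted in both directions relative to DMSO.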

[5] = target: Heat shock factor protein 1 (Homo sapiens) (UniProt Q00613); assay: ATG_HSE_CIS: Attagene CIS-FACTORIAL HepG2 Assay for human Heat Shock Transcription Factor 1 (HSE) (AID 2282953); settings: HepG2 HSE cis-reporter, Attagene RNA transcription; actives raise or lower the signal
Sequence of Heat shock factor protein 1 (Homo sapiens) (Q00613 whole entry, looked up): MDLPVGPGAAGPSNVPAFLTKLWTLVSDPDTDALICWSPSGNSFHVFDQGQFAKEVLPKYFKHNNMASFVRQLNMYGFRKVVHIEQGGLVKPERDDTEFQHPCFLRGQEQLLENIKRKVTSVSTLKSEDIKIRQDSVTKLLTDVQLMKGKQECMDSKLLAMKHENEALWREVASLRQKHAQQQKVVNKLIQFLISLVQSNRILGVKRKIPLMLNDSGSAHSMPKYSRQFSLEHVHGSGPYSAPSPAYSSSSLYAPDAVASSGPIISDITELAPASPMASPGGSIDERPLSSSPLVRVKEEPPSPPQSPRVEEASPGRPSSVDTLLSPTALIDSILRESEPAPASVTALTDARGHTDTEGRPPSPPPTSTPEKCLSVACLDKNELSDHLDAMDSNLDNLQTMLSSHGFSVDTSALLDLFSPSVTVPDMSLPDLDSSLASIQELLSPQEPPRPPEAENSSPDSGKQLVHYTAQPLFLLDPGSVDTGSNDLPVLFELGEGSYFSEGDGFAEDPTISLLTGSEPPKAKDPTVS
Procedure, shortened: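 HepG2, transient MRTU transfection, cis-promoter reporters (endogenous TF activity). 24 h compound. RNA → oligo(dT) RT → PCR → 6-FAM primer extension → HpaI cut → CE. Bidirectional fit vs DMSO.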

[6] = ATG_MRE_CIS: Attagene CIS-FACTORIAL HepG2 Assay for human Metal Responsive Element (MRE) (AID 2282954); settings: HepG2 MRE cis-reporter transcription, Attagene multiplex; actives raise or lower the signal
Procedure, shortened: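 Multiplexed cis-reporter assay in human HepG2 liver cells, 24 h incubation with test chemical. Reporter transcripts measured by RT-PCR and capillary electrophoresis; values from bidirectional curve fitting versus DMSO.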

[7] = ATG_PBREM_CIS: Attagene CIS-FACTORIAL HepG2 Assay for human Phenobarbital-responsive Enhancer Module (PBREM) (AID 2282955); settings: HepG2 PBREM cis-reporter, Attagene multiplexed transcription; actives raise or lower the signal
Procedure, shortened: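 After a 24 h incubation with test chemical, transfected HepG2 cells yield total RNA; reporter-specific RT-PCR products are fluorescently labelled, HpaI-digested and resolved by capillary electrophoresis against ROX size standards.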

[8] = target: Paired box protein Pax-6 (Homo sapiens) (UniProt P26367); assay: ATG_Pax6_CIS: Attagene CIS-FACTORIAL HepG2 Assay for human Paired Box 6 (PAX6) (AID 2282956); settings: HepG2 CIS-FACTORIAL PAX6 reporter transcription, RNA readout; actives raise or lower the signal
Sequence of Paired box protein Pax-6 (Homo sapiens) (P26367 whole entry, looked up): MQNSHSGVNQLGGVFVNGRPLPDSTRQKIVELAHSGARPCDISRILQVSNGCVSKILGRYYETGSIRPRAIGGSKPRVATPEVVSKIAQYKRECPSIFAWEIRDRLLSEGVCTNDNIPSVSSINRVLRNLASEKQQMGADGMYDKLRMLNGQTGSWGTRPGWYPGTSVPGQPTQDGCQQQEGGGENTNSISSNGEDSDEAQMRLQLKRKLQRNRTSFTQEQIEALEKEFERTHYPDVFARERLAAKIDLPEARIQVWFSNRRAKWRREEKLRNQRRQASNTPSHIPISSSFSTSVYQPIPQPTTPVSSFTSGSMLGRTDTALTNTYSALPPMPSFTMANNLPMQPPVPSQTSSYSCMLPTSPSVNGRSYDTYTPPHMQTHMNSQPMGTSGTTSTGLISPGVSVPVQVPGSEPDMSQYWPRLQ
Procedure, shortened: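 DMSO-referenced bidirectional fits of reporter mRNA fluorescence; HepG2 with transient cis-promoter MRTUs, 24 h post-dose, RT-PCR plus capillary electrophoresis detection.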

[9] = ATG_PXRE_CIS: Attagene CIS-FACTORIAL HepG2 Assay for human Pregnane X Receptor Element (PXRE) (AID 2282957); settings: HepG2 Attagene CIS-FACTORIAL PXRE reporter, mRNA; actives raise or lower the signal
Procedure, shortened: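 Endogenous transcription factor activity in HepG2 was gauged through induction of reporter mRNA driven by a cis-regulating promoter element, sampled 24 h post-treatment. Activity was fitted in both directions against DMSO negative control.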

[10] = ATG_PPRE_CIS: Attagene CIS-FACTORIAL HepG2 Assay for human Peroxisome Proliferator-activated Response Element (PPRE) (AID 2282958); settings: HepG2 PPRE cis-element reporter, Attagene transcription factor profiling; actives raise or lower the signal
Procedure, shortened: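 Multiplexed reporter transcription units under cis-regulatory promoters were transfected into HepG2 cells to capture endogenous factor activity. A 24 h incubation preceded RNA isolation and fluorescent RT-PCR fragment analysis.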

[11] = ATG_RORE_CIS: Attagene CIS-FACTORIAL HepG2 Assay for human RAR-related Orphan Receptor Element (RORE) (AID 2282959); settings: HepG2 Attagene cis-factorial RORE reporter, mRNA; actives raise or lower the signal
Procedure, shortened: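 Fluorescence intensity of reporter-specific cDNA fragments, separated by capillary electrophoresis, gives the signal. Source: HepG2 liver cells transiently transfected with cis-element reporters and exposed 24 h; DMSO-normalized bidirectional fit.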

[12] = ATG_Sox_CIS: Attagene CIS-FACTORIAL HepG2 Assay for human SRY-box transcription factor (SOX) (AID 2282960); settings: HepG2 Attagene cis-factorial SOX reporter, mRNA; actives raise or lower the signal
Procedure, shortened: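 After 24 h of chemical treatment, transfected HepG2 reporter cells are lysed for total RNA. Transcript levels come from RT-PCR with labelled primer extension and capillary electrophoresis, analysed bidirectionally versus DMSO.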

[13] = target: Transcription factor Sp1 (Homo sapiens) (UniProt P08047); assay: ATG_Sp1_CIS: Attagene CIS-FACTORIAL HepG2 Assay for human Specificity Protein 1 (Sp1) (AID 2282961); settings: HepG2 Sp1 cis-reporter transcription, actives raise or lower the signal
Sequence of Transcription factor Sp1 (Homo sapiens) (P08047 whole entry, looked up): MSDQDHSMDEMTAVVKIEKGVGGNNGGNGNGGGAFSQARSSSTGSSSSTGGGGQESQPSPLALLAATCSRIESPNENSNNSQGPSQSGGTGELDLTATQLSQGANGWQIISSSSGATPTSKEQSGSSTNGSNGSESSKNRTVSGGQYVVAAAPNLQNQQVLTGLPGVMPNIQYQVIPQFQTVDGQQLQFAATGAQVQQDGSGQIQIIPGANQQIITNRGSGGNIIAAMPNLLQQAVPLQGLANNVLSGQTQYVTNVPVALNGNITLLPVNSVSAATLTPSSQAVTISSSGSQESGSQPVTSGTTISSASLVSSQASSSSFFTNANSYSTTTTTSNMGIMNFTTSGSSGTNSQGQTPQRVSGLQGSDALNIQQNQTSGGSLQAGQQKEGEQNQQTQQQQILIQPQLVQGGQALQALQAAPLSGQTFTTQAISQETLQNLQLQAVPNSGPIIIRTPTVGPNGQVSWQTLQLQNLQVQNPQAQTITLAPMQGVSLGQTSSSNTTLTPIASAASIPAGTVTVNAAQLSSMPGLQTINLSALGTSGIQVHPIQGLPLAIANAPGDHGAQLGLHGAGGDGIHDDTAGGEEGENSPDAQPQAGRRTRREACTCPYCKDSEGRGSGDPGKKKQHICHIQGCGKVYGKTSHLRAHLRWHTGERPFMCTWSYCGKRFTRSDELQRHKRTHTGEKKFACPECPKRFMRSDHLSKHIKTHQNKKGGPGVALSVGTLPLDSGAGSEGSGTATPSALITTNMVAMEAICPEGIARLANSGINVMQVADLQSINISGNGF
Procedure, shortened: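 Sp1-driven reporter mRNA, read as capillary electrophoresis fluorescence after RT-PCR, in transiently transfected HepG2 cells dosed for 24 h; signal change in either direction relative to DMSO.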

[14] = ATG_SREBP_CIS: Attagene CIS-FACTORIAL HepG2 Assay for human Sterol Regulatory Element Binding (SREBP) (AID 2282962); settings: HepG2 Attagene cis-factorial SREBP reporter, mRNA; actives raise or lower the signal
Procedure, shortened: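 In this cis-format assay, HepG2 liver cells express reporters controlled by promoter elements responsive to native transcription factors. Exposure lasts 24 h; reporter mRNA fluorescence from capillary electrophoresis gives the signal, fitted bidirectionally against DMSO.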

[15] = target: Signal transducer and activator of transcription 3 (Homo sapiens) (UniProt P40763); assay: ATG_STAT3_CIS: Attagene CIS-FACTORIAL HepG2 Assay for human Signal Transducer and Activator of Transcription 3 (STAT3) (AID 2282963); settings: HepG2, Attagene cis-factorial STAT3 reporter transcription; actives raise or lower the signal
Sequence of Signal transducer and activator of transcription 3 (Homo sapiens) (P40763 whole entry, looked up): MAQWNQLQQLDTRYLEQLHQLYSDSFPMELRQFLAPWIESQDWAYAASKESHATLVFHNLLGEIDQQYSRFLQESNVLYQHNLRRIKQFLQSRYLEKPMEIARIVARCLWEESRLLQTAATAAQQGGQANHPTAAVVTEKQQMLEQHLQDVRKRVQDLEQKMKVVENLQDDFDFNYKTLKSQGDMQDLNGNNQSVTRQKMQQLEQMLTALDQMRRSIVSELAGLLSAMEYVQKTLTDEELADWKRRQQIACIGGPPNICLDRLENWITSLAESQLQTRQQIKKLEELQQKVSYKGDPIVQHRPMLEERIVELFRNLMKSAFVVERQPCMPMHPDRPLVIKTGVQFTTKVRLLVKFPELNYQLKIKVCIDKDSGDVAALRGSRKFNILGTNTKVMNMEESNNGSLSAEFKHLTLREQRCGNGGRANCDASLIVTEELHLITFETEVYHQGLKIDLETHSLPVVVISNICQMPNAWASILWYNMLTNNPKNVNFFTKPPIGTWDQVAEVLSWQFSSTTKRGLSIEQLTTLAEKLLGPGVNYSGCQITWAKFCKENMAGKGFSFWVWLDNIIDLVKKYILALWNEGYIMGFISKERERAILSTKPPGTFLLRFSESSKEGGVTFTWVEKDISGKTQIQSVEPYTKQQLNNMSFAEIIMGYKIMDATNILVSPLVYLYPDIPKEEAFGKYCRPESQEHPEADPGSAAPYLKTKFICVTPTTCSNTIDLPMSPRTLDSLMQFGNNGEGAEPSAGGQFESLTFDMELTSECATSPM
Procedure, shortened: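 Cis-factorial format: endogenous transcription factors in HepG2 drive transfected reporter units. After 24 h treatment, reporter RNA was reverse-transcribed, amplified, FAM-labelled and HpaI-digested before CE analysis; activity scored in both directions against DMSO.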

[16] = ATG_TA_CIS: Attagene CIS-FACTORIAL HepG2 Assay for human TA Basal Promoter (AID 2282964); settings: HepG2 Attagene CIS-factorial TA basal promoter reporter; actives raise or lower the signal
Procedure, shortened: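 Read-out: fluorescent reporter-transcript fragments resolved by capillary electrophoresis after RT-PCR and HpaI digestion. Source: HepG2 cells carrying transiently transfected multi-reporter cis constructs, treated 24 h. Endpoint fitted bidirectionally relative to DMSO.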

[17] = ATG_TCF_b_cat_CIS: Attagene CIS-FACTORIAL HepG2 Assay for human T-Cell-Factor with beta-catenin (TCF/b-cat) (AID 2282965); settings: HepG2 TCF/beta-catenin cis-reporter transcription, actives raise or lower the signal
Procedure, shortened: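 Measured: reporter mRNA in HepG2 transiently transfected with cis-promoter reporter units, 24 h after chemical addition. Fitting was bidirectional, DMSO as negative control.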

[18] = ATG_TAL_CIS: Attagene CIS-FACTORIAL HepG2 Assay for human TAL Basal Promoter (AID 2282966); settings: HepG2 Attagene cis-factorial TAL promoter reporter; actives raise or lower the signal;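 also: background control endpoint measuring basal TAL promoter reporter mRNA not a specific factor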
Procedure, shortened: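 Endogenous transcription-factor activity is sensed in HepG2 cells through transfected cis-promoter reporter constructs. After 24 h dosing, reporter transcripts are quantified by RT-PCR and capillary electrophoresis. Gain or loss of signal is fitted relative to DMSO.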

[19] = ATG_TGFb_CIS: Attagene CIS-FACTORIAL HepG2 Assay for human Transforming Growth Factor (TGF) (AID 2282967); settings: HepG2 Attagene CIS TGFb reporter, mRNA transcription; actives raise or lower the signal
Procedure, shortened: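 Transient MRTU transfection of HepG2 (FuGene 6). Dose 24 h. TriZol RNA, oligo(dT) RT, PCR, 6-FAM primer extension, HpaI cut, CE. Bidirectional fit, DMSO = baseline.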

[20] = ATG_VDRE_CIS: Attagene CIS-FACTORIAL HepG2 Assay for human Vitamin D Receptor Element (VDRE) (AID 2282968); settings: HepG2 VDRE cis-reporter transcription, actives raise or lower the signal
Procedure, shortened: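 Measures endogenous factor activity through cis-element-driven reporter transcripts in transiently transfected HepG2. Cells are treated 24 h; reporter mRNA is quantified by RT-PCR and capillary electrophoresis; fitting is bidirectional.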

Measured: AC50

c1ccc2sc(SNC3CCCCC3)nc2c1
active: [3] 100 µM | [5] 159 µM | [6] 119 µM | [8] 154 µM | [9] 27 µM | [13] 184 µM | [14] 148 µM | [19] 34.4 µM
inactive: all other assays above

CCOCn1c(-c2ccc(Cl)cc2)c(C#N)c(Br)c1C(F)(F)F
inactive: [2] | [3] | [7] | [16] | [18]
active: [1] 148 µM | [4] 184 µM | [5] 53.2 µM | [6] 34.7 µM | [8] 2.77 µM | [9] 0.46 µM | [10] 4.17 µM | [11] 3.54 µM | [12] 30.4 µM | [13] 30.6 µM | [14] 49 µM | [15] 142 µM | [17] 7.11 µM | [19] 25.6 µM | [20] 1.79 µM

CCCCC(CC)C(=O)Cl (configuration not stated)
not listed: [19] | [20]
inactive: all other assays above

C[As+](C)(C)CC(=O)[O-]
inactive: all assays above

C=CCCl
active: [9] 100 µM
inactive: all other assays above

CC(C)(C)c1cc([N+](=O)[O-])cc(C(C)(C)C)c1O
active: [6] 42.4 µM | [7] 2.52 µM | [9] 4.23 µM | [10] 12.8 µM | [11] 28.7 µM | [19] 26.3 µM | [20] 3.16 µM
inactive: all other assays above

CCC[CH2][Sn]([CH2]CCC)([CH2]CCC)[CH2]CCC
inactive: [1] | [2] | [3] | [4] | [6] | [11] | [18] | [19]
active: [5] 17.1 µM | [7] 2.9 µM | [8] 11.1 µM | [9] 18.3 µM | [10] 2.2 µM | [12] 11.1 µM | [13] 9.76 µM | [14] 2.82 µM | [15] 11.1 µM | [16] 17.1 µM | [17] 15.3 µM | [20] 4.44 µM

CCN(CCO)CCO
active: [9] 27.2 µM
not listed: [19]
inactive: all other assays above

CCCCS(=O)(=O)Cl
inactive: all assays above

Nc1cccnc1
active: [9] 40.2 µM | [20] 50.1 µM
inactive: all other assays above

Fc1cccc(Cl)c1CCl
active: [5] 159 µM | [8] 73.9 µM | [12] 100 µM | [13] 65.3 µM | [17] 100 µM
not listed: [20]
inactive: all other assays above

Brc1ccc(Br)cc1
inactive: all assays above

Cc1cc(Cl)ccc1OC(C)C(=O)O (configuration not stated)
active: [10] 68.4 µM
not listed: [20]
inactive: all other assays above

CCOP(=S)(OCC)OP(=S)(OCC)OCC
active: [3] 49.2 µM
not listed: [9] | [18] | [20]
inactive: all other assays above

From PubChem BioAssay (EPA / NIEHS)
